The results in this text go back to PubChem BioAssay (EPA / NIEHS).

Each structure is given as a SMILES string. Where “and” joins values, the source holds several entries; their conditions need not be identical. Equal values may be shown once. Some compounds were tested as several samples or in several runs, with calls that do not always agree. Calls of active or inactive are those of the source. How the source made its calls: active means hit-call score of the fitted dose curve at least 0.9, where 1 is the maximum; inactive means score below 0.9.

Experiment [1] can be described thus: APR_HepG2_NuclearSize_72hr: Apredica 72-hour HepG2 Assay for Nuclear Size (AID 2282925). To be noted: high-content imaging, actives raise or lower the signal. Put shortly:
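HepG2 cells were exposed to compounds at ten concentrations from 0.39 to 200 uM (duplicate, 0.5% DMSO final) for 72 hr. After fixation in 3.7% formaldehyde, nuclei were stained with Hoechst 33342 (2 ug/mL) and imaged at 20x.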

Experiment [2] in a line: ATG_CRE_CIS: Attagene CIS-FACTORIAL HepG2 Assay for human cAMP Responsive Element (CRE) binding protein 3 (AID 2282926). To be noted: HepG2 CRE cis-reporter, Attagene multiplexed mRNA; actives raise or lower the signal. In short, it runs like this:
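HepG2 cells transiently transfected with cis-element-driven multiple reporter transcription units; CRE reporter mRNA measured 24 h after dosing by RT-PCR, 6-FAM labelling, HpaI digestion and capillary electrophoresis. Bidirectional fit versus DMSO baseline.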

The target in experiment [3] is CCAAT/enhancer-binding protein beta (Homo sapiens) (UniProt P17676). As to the kind of experiment: ATG_C_EBP_CIS: Attagene CIS-FACTORIAL HepG2 Assay for human CCAAT/Enhancer Binding Protein (C/EBP) beta (AID 2282927). As to conditions: HepG2 Attagene cis-factorial transcription factor reporter; actives raise or lower the signal. Put shortly: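 RT-PCR/capillary electrophoresis fluorescence of reporter mRNA, 24 h post-dose, in HepG2 cells carrying transfected cis-promoter reporter units. Bidirectional curve fitting against DMSO baseline captures gain or loss of signal.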
Sequence of CCAAT/enhancer-binding protein beta (Homo sapiens) (P17676 whole entry, looked up): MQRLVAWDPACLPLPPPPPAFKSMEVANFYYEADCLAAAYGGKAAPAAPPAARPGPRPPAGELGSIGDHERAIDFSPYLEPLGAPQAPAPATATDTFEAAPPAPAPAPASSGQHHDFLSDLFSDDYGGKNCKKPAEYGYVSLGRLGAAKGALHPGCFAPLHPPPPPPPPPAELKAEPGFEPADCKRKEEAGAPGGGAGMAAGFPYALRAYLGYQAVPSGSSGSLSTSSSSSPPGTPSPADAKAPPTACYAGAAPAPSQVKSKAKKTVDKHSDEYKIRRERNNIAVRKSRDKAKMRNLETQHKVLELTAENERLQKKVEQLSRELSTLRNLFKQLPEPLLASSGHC

Experiment [4] can be described thus: ATG_CMV_CIS: Attagene CIS-FACTORIAL HepG2 Assay for human CMV (Internal Marker) (AID 2282928).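 Further: endpoint acts as a background internal control marker rather than a target.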 As to conditions: HepG2 CMV promoter reporter, transcription factor profiling; actives raise or lower the signal. In short, it runs like this:
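CMV internal-marker background readout in transiently transfected HepG2 cells bearing cis-regulated reporter units. Reporter mRNA is measured 24 h after dosing by RT-PCR and capillary electrophoresis, with bidirectional fitting against DMSO.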

Experiment [5] in a line: ATG_DR4_LXR_CIS: Attagene CIS-FACTORIAL HepG2 Assay for human Liver X Receptor (LXR), DR4 submotif (AID 2282929). To be noted: HepG2 Attagene DR4 cis-reporter, mRNA transcription; actives raise or lower the signal. Put shortly:
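Cells were transfected with multiple reporter transcription units, exposed to chemicals for 24 hours, then lysed for RNA. Reporter mRNA induction was measured by RT-PCR with capillary electrophoresis detection and fitted in both directions relative to DMSO.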

Experiment [6] concerns the target Aryl hydrocarbon receptor (Homo sapiens) (UniProt P35869). As to the kind of experiment: ATG_Ahr_CIS: Attagene CIS-FACTORIAL HepG2 Assay for human Aryl Hydrocarbon Receptor (Ahr) (AID 2282930). To be noted: HepG2 AhR cis-factorial reporter transcription; actives raise or lower the signal. Put shortly: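 HepG2 cells transiently transfected with cis-element-driven multiplexed reporter transcription units; endogenous transcription factor activity measured as reporter mRNA 24 h after dosing. RT-PCR, 6-FAM labelling, HpaI digestion, capillary electrophoresis; bidirectional fitting versus DMSO baseline.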

Experiment [7] in a line: ATG_AP_1_CIS: Attagene CIS-FACTORIAL HepG2 Assay for human Activator Protein 1 (AP-1) (AID 2282931). As to conditions: HepG2 Attagene cis-factorial AP-1 reporter mRNA; actives raise or lower the signal. In short, it runs like this:
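Endogenous transcription-factor activity in human HepG2 liver cells is read through a cis-promoter reporter transcript, sampled 24 h after dosing. Detection uses RT-PCR with capillary electrophoresis; values come from bidirectional fitting relative to DMSO.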

Experiment [8] in a line: ATG_AP_2_CIS: Attagene CIS-FACTORIAL HepG2 Assay for human Activator Protein 2 (AP-2) (AID 2282932). To be noted: HepG2 AP-2 cis-reporter, Attagene transcription factor profiling; actives raise or lower the signal. Put shortly: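 HepG2 cells were transiently transfected with multiple cis-promoter reporter transcription units and dosed for 24 h. Reporter mRNA was measured by RT-PCR with capillary electrophoresis fluorescence; bidirectional fits relative to DMSO baseline.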

The nature of experiment [9]: ATG_BRE_CIS: Attagene CIS-FACTORIAL HepG2 Assay for human Bone Morphogenetic Protein (BMP) Response Element (BRE) (AID 2282933). To be noted: HepG2 BMP response element reporter, Attagene transcription factor profiling; actives raise or lower the signal. Put shortly: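 After a 24 h chemical treatment, transiently transfected HepG2 cells were lysed for RNA; reporter transcripts were quantified by fluorescent RT-PCR and capillary electrophoresis, normalised to DMSO.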

For experiment [10], the target named is Retinoic acid receptor alpha (Homo sapiens) (UniProt P10276). The experiment can be described thus: ATG_DR5_RAR_CIS: Attagene CIS-FACTORIAL HepG2 Assay for human Retinoic Acid Receptor Alpha (RARE), DR5 submotif (AID 2282934).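 On AC50: reporter responds to endogenous RAR alpha beta and gamma in HepG2 not RARA alone.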 As to conditions: HepG2 Attagene cis-factorial RARE DR5 reporter, mRNA; actives raise or lower the signal. Put shortly: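 HepG2 cells transiently transfected with multiplexed reporter units under cis (DR5 RARE) promoters, so endogenous transcription factor activity is measured. After 24 h compound exposure, reporter mRNA is quantified by RT-PCR with fluorescent labelling and capillary electrophoresis; bidirectional fitting versus DMSO.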
Sequence of Retinoic acid receptor alpha (Homo sapiens) (P10276 whole entry, looked up): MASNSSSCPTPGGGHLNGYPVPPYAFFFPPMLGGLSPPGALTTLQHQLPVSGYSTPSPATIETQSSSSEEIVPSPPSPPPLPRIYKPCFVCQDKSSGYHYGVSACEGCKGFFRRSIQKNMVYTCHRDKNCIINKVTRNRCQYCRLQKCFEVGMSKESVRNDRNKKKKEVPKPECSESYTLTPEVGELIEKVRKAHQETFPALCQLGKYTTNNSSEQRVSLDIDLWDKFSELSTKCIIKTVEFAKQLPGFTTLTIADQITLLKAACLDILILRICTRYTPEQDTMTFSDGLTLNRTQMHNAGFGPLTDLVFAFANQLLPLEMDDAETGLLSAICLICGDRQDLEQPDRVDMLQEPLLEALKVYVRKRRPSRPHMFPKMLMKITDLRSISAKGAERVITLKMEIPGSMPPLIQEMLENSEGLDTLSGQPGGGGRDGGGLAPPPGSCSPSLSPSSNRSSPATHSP

In experiment [11] the target is Transcription factor E2F1 (Homo sapiens) (UniProt Q01094). As to the kind of experiment: ATG_E2F_CIS: Attagene CIS-FACTORIAL HepG2 Assay for human E2F Transcription Factor 1 (AID 2282935). As to conditions: HepG2 Attagene cis-reporter, E2F reporter RNA transcripts; actives raise or lower the signal. In short, it runs like this:
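HepG2 cells transiently transfected with multiplexed cis-element reporter units, dosed for 24 h. Reporter mRNA measured by RT-PCR, 6-FAM primer-extension labeling, HpaI digestion and capillary electrophoresis; bidirectional fit versus DMSO baseline.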

Experiment [12] in a line: ATG_E_Box_CIS: Attagene CIS-FACTORIAL HepG2 Assay for human Enhancer Box (E-box) (AID 2282936). As to conditions: HepG2 E-box cis-reporter transcription, actives raise or lower the signal. Put shortly: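 HepG2 cells transiently transfected with multiplexed cis-element reporter units sensing endogenous transcription factor activity; 24 h compound exposure. Reporter mRNA measured by RT-PCR, 6-FAM primer extension, HpaI digestion and capillary electrophoresis; bidirectional fit versus DMSO.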

Experiment [13] can be described thus: ATG_M_61_CIS: Attagene CIS-FACTORIAL HepG2 Assay for M61 Transcription Factor (Internal Marker) (AID 2282937). To be noted: HepG2 Attagene CIS-FACTORIAL M61 internal marker reporter; actives raise or lower the signal. In short, it runs like this:
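Cells were transfected with reporter units under cis-regulatory promoters, treated with chemicals for 24 h, then lysed for RNA. Reporter transcripts were quantified by RT-PCR and capillary electrophoresis, and activity was fitted bidirectionally against DMSO.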

Experiment [14] in a line: ATG_EGR_CIS: Attagene CIS-FACTORIAL HepG2 Assay for human Early Growth Response 1 (EGR1) (AID 2282938). To be noted: HepG2 Attagene CIS-FACTORIAL EGR reporter mRNA; actives raise or lower the signal. In short, it runs like this: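 Endogenous TF activity in HepG2 liver cells was gauged through cis-promoter reporter constructs transiently transfected. After 24 h dosing, reporter mRNA was quantified by RT-PCR and capillary electrophoresis, and curves fitted in both directions versus DMSO.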

Experiment [15] can be described thus: ATG_M_19_CIS: Attagene CIS-FACTORIAL HepG2 Assay for M19 Transcription Factor (Internal Marker) (AID 2282939). To be noted: HepG2 Attagene CIS-FACTORIAL M19 internal marker reporter; actives raise or lower the signal. In short, it runs like this:
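In this multiplexed cell assay, transiently transfected HepG2 reporter units report endogenous transcription-factor activity; after 24 hours of treatment, labelled reporter cDNA fragments are quantified by capillary electrophoresis and fitted bidirectionally against DMSO.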

The nature of experiment [16]: ATG_ERE_CIS: Attagene CIS-FACTORIAL HepG2 Assay for Estrogen Response Element (ERE) (AID 2282940). As to conditions: HepG2 ERE cis-reporter, Attagene RNA transcript; actives raise or lower the signal. Put shortly: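 Measuring endogenous transcription factor output, the assay doses transfected HepG2 cells for 24 hours and quantifies reporter transcripts by fluorescent RT-PCR and capillary electrophoresis, with DMSO as baseline.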

A short description of experiment [17]: ATG_Ets_CIS: Attagene CIS-FACTORIAL HepG2 Assay for human Erythroblast Transformation Specific (ETS) (AID 2282941). As to conditions: HepG2 ETS cis-reporter transcription, actives raise or lower the signal. Put shortly:
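HepG2 cells transfected with multiple cis-regulated reporter units measuring endogenous ETS-driven transcription, 24 h after dosing. Reporter mRNA quantified by RT-PCR with capillary electrophoresis; bidirectional fit relative to DMSO.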

For experiment [18], the target named is Hepatocyte nuclear factor 3-beta (Homo sapiens) (UniProt Q9Y261). As to the kind of experiment: ATG_FoxA2_CIS: Attagene CIS-FACTORIAL HepG2 Assay for human Forkhead box A2 (FOXA2) (AID 2282942). As to conditions: HepG2 cis-reporter transcription factor activity, 24 h; actives raise or lower the signal. Put shortly: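 Endogenous transcription factor activity was read in HepG2 cells carrying transiently transfected cis-promoter reporter units. After 24 h dosing, reporter mRNA was quantified by RT-PCR and capillary electrophoresis, and values fitted bidirectionally versus DMSO.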
Sequence of Hepatocyte nuclear factor 3-beta (Homo sapiens) (Q9Y261 whole entry, looked up): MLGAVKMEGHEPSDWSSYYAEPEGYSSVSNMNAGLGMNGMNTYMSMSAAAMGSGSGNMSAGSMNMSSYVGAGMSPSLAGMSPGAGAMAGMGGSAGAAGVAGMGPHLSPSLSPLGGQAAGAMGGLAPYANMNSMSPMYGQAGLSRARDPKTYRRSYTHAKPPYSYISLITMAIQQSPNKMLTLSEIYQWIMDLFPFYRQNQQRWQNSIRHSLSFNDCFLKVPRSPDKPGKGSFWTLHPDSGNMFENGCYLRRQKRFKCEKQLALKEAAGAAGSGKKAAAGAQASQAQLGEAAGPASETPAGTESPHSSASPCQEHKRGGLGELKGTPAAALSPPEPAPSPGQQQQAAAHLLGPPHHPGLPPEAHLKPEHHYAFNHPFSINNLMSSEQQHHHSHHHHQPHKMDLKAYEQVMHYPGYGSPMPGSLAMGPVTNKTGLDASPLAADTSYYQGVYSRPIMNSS

A short description of experiment [19]: ATG_GATA_CIS: Attagene CIS-FACTORIAL HepG2 Assay for human GATA Binding Protein (AID 2282944). As to conditions: HepG2 GATA cis-element reporter, Attagene multiplex mRNA; actives raise or lower the signal. Put shortly: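 Measures endogenous transcription factor-driven reporter mRNA in HepG2 cells transiently carrying cis-regulated constructs. 24 h dosing; RNA via oligo(dT) reverse transcription, PCR, HpaI digestion, capillary electrophoresis; fitted relative to DMSO.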

Experiment [20] is described as follows: ATG_FoxO_CIS: Attagene CIS-FACTORIAL HepG2 Assay for human Forkhead box O (FoxO) (AID 2282943). As to conditions: HepG2 Attagene cis-reporter, FoxO element, mRNA; actives raise or lower the signal. Put shortly:
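HepG2 cells transiently transfected with cis-promoter-driven multiple reporter transcription units; 24 h after chemical dosing, reporter mRNA quantified by RT-PCR, fluorescent primer extension, HpaI digestion and capillary electrophoresis. Bidirectional fitting versus DMSO baseline.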

Sequence of Transcription factor E2F1 (Homo sapiens) (Q01094 whole entry, looked up): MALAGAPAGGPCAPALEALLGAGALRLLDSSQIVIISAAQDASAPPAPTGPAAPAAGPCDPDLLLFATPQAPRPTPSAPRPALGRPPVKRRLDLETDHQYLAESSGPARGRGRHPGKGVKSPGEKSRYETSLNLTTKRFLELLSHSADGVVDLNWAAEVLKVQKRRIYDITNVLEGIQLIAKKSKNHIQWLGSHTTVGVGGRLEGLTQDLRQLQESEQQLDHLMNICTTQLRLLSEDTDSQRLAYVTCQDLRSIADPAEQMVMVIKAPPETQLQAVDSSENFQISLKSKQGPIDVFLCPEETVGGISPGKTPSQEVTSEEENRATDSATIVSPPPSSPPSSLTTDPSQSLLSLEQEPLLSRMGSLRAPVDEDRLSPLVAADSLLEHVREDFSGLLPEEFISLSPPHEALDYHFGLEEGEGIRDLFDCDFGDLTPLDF
Sequence of Aryl hydrocarbon receptor (Homo sapiens) (P35869 whole entry, looked up): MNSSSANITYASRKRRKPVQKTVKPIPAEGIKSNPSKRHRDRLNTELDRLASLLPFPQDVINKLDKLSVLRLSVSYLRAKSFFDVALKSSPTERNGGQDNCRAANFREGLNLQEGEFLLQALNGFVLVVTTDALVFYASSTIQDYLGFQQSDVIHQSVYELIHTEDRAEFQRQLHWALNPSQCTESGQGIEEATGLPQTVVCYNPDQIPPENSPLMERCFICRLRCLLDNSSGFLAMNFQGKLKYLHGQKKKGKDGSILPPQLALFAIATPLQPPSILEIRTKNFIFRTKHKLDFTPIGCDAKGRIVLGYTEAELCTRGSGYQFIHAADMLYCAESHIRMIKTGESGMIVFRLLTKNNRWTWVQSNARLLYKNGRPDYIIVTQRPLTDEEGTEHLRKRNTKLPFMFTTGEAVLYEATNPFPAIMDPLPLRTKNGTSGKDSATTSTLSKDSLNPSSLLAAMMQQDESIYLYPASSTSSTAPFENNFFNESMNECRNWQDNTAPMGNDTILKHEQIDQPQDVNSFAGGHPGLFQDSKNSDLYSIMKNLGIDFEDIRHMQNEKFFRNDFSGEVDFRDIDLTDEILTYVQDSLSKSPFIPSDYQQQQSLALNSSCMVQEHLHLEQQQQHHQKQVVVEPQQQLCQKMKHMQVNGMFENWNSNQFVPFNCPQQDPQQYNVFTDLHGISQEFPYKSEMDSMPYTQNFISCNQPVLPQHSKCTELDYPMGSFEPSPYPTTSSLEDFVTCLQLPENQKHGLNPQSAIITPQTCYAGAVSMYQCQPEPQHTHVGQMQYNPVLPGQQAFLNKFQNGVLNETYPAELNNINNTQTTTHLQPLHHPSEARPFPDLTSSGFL

As to `Cc1ccc(-c2c(Cl)nc(C#N)n2S(=O)(=O)N(C)C)cc1`, the compound was classed as inactive in experiment [1], in experiment [4], in experiment [5], in experiment [6], in [8] and in experiment [11]. Moreover, the result in experiment [12], in experiment [13], in experiment [14], in [15], in experiment [16] and in experiment [17] was inactive. Moreover, the compound was called inactive in [18] and in [19]. Further, the AC50 is 7.83 µM (active) in experiment [2]; 7.57 µM (active) in [3]; 9.12 µM (active) in experiment [7]; 10.3 µM (active) in [9]; 11.9 µM (active) in experiment [10].

As to `N#CC(CCc1ccc(Cl)cc1)(Cn1cncn1)c1ccccc1` (stereo unspecified), the outcome in [1], in experiment [2], in experiment [3], in [4], in [5] and in experiment [6] was inactive. The result in [8], in [9], in [10], in experiment [11], in [12] and in experiment [13] was inactive. In addition, the call in [14], in [15], in experiment [16], in experiment [17], in experiment [18] and in experiment [19] was inactive. Also, in experiment [7], the concentration at half-maximal activity (AC50) is 26.7 µM (active).

In the case of `OC(c1ccc(Cl)cc1)(c1cncnc1)c1ccccc1Cl` (stereo unspecified), the outcome in experiment [1], in experiment [2], in experiment [3], in [4], in experiment [5] and in experiment [6] was inactive. For the same compound, the outcome in experiment [8], in experiment [9], in experiment [10], in experiment [11], in experiment [12] and in [13] was inactive. Further, the result in experiment [14], in [15], in experiment [16], in experiment [17], in experiment [18] and in [19] was inactive. Besides, the AC50 is 2.95 µM (active) in [4]; 13.1 µM (active) in experiment [5]; 19.8 µM (active) in [9]; 13.1 µM (active) in experiment [10]; 2.6 µM (active) in [12]; 3.79 µM (active) in experiment [16]. Further, in experiment [19], the AC50 is 12.9 µM (active).

As to `N#Cc1cc(Br)c(O)c(Br)c1`, the outcome in [1], in [4], in experiment [5], in [8], in experiment [10] and in experiment [11] was inactive. Moreover, the outcome in experiment [12], in experiment [13], in experiment [14], in [15], in experiment [17] and in [18] was inactive. Besides, the call in [20] and in experiment [19] was inactive. The AC50 in experiment [2] is 33.5 µM (active); in experiment [3], 18.8 µM (active); in [6], 50 µM (active); in experiment [7] it was 50 µM (active); in experiment [9] it was 38.9 µM (active); in [16] it was 6.61 µM (active).

`CO/C=C(/C(=O)OC)c1ccccc1Oc1cc(Oc2ccccc2C#N)ncn1`: the compound was classed as inactive in experiment [1], in [2], in experiment [3], in experiment [4], in experiment [5] and in [6]. The outcome in experiment [8], in [9], in experiment [10], in experiment [11], in experiment [12] and in experiment [13] was inactive. Moreover, the compound was called inactive in experiment [14], in experiment [15], in experiment [16], in experiment [17], in experiment [18] and in experiment [19]. The concentration at half-maximal activity (AC50) in experiment [2] was 21 µM (active); in experiment [3], 7.46 µM (active); in [5], 41.8 µM (active) and 26.2 µM (active) and 52.9 µM (active); in experiment [6], 106 µM (active) and 122 µM (active); in [14] it was 11.7 µM (active) and 13.8 µM (active).
